Records with an inconclusive call do not appear. A call without a number means that no potency is given here. Calls of active or inactive are those of the source. Calls come from the whole dose curve; as a rule, active = well fitted inhibition curve with a large enough effect; inconclusive = small, poorly fitted or top-dose-only effect; inactive = no such curve, though single readings can be large or run the other way.
Tests used:
[1] = system: Zika virus NS2B-NS3 protease (unlinked complex); test: Primary screen GU Rhodamine qHTS for Zika virus inhibitors: Unlinked NS2B-NS3 protease assay (AID 1347159); note: nearly all actives have a fitted effect of over 60% in size; note: potency is the fitted concentration of half-maximal effect
Method in brief: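 Buffer 10 mM Tris-HCl pH 8.0, 0.01% Tween 20. Unlinked protease 25 nM; compound preincubation 15 min, RT, protected from light. Substrate Rhod110, 1.5 microM; ~15% conversion in 15 min.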

[2] = system: Zika virus NS2B-NS3 protease (linked construct); test: Primary screen NINDS Rhodamine qHTS for Zika virus inhibitors (AID 1347160); note: nearly all actives have a fitted effect of over 55% in size
Method in brief: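 Aprotinin served as in-plate control. Conditions: 25 nM linked NS2B-NS3, pH 8.0 Tris buffer, titrated compounds, 15 min preincubation and 15 min reaction with 1.5 microM Rhod110 substrate at room temperature.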

Structure (SMILES)	Potency [1]	Potency [2]
COC(C)(C)CCn1nc(Nc2c(C)cccc2C)c2cnc(Nc3ccc(OCCN4CCCC4)c(F)c3)nc21	inactive	inactive
C=C1C(=O)O[C@@H]2C(OC(=O)/C(C)=C\C)/C(C)=C\C(=O)/C=C(\C)C[C@H](O)[C@@H]12 (some centres undefined)	inactive	inactive
CN1CCN(C2=Nc3ccccc3Nc3ccc(Cl)cc32)CC1	inactive	inactive
CNc1nc(NCc2ccc(NS(C)(=O)=O)cc2Cl)cc(-c2ccccn2)n1	inactive	inactive
COc1cc(N2CCOCC2)ccc1NC(=O)c1csc(-c2cccnc2)n1	inactive	inactive
Cc1c(C2=CCN(C(=O)N(C)C(C)C)CC2)nnn1-c1cccnc1F	inactive	inactive
COC1=CC(=O)C=C(C)C12Oc1c(Cl)c(OC)cc(OC)c1C2=O (centres undefined)	inactive	inactive
COC(=O)C[C@H]1[C@]2(C)C3=C(C)[C@H](c4ccoc4)C[C@H]3O[C@@H]2[C@H](O)C2[C@](C)(C(=O)OC)C=CC(=O)[C@@]21C (some centres undefined)	inactive	inactive
CN1CCN(C2=Nc3ccccc3Nc3ccc(OS(=O)(=O)C(F)(F)F)cc32)CC1	inactive	inactive
CC12CCC(OC3OC(CO)C(O)C(O)C3OC3OC(CO)C(O)C(O)C3O)CC1CCC1C2CCC2(C)/C(=C3/COC(=O)C3)CCC12O (centres undefined)	inactive	inactive
CC[C@@H](C)Nc1cc(C(=O)NC2CC3CC[C@@H](C2)N3c2ccc(C(=O)C3CC3)cn2)c(C)cc1C(N)=O (some centres undefined)	inactive	inactive
CC1(C)Oc2ncnc(N)c2N=C1c1ccc(C23CCC(CC(=O)O)(CC2)CC3)cc1	50.1 µM (active)	inactive
